Results as given in the supplement of paper PMC6897291.

Columns and labels:
U-2932 [1] = assay: growth inhibition by drug alone (1 - RLU/untreated control) (fraction); higher = stronger inhibition; conditions: 177Lu-lilotomab satetraxetan 0 ug/ml
Procedure, shortened: (§1)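 RIVA or U-2932 cells, untreated or pretreated 18 h with a radiolabelled anti-CD37 antibody conjugate (~600 MBq/mg; 0.5 µg/ml RIVA, 1 µg/ml U-2932), were washed and seeded at 3,000 cells/well on plates pre-printed with the Selleck Cambridge Cancer Compound library. Doses were 10/100 nM (RIVA) or 10/1,000 nM (U-2932). RealTime-Glo luminescence was read daily from day 3 after 1 h at 37°C. Growth inhibition is 1 − RLU/mean of 48 untreated no-drug wells per plate.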

RIVA [2] = assay: as above; conditions: 177Lu-lilotomab satetraxetan 0 ug/ml
Procedure, shortened: as §1

U-2932 [3] = assay: growth inhibition by drug plus 177Lu-lilotomab satetraxetan (1 - RLU/untreated control) (fraction); higher = stronger inhibition; conditions: 177Lu-lilotomab satetraxetan 1 ug/ml
Procedure, shortened: as §1

RIVA [4] = assay: as above; conditions: 177Lu-lilotomab satetraxetan 0.5 ug/ml
Procedure, shortened: as §1

SMILES	growth inhibition by drug alone (U-2932 [1]; 10 nM, time (day): 3)	growth inhibition by drug alone (U-2932 [1]; 10 nM, time (day): 4)	growth inhibition by drug alone (U-2932 [1]; 10 nM, time (day): 5)	growth inhibition by drug alone (U-2932 [1]; 10 nM, time (day): 6)	growth inhibition by drug alone (U-2932 [1]; 1000 nM, time (day): 3)	growth inhibition by drug alone (U-2932 [1]; 1000 nM, time (day): 4)	growth inhibition by drug alone (U-2932 [1]; 1000 nM, time (day): 5)	growth inhibition by drug alone (U-2932 [1]; 1000 nM, time (day): 6)	growth inhibition by drug alone (RIVA [2]; 10 nM, time (day): 3)	growth inhibition by drug alone (RIVA [2]; 10 nM, time (day): 4)	growth inhibition by drug alone (RIVA [2]; 10 nM, time (day): 5)	growth inhibition by drug alone (RIVA [2]; 10 nM, time (day): 6)	growth inhibition by drug alone (RIVA [2]; 100 nM, time (day): 3)	growth inhibition by drug alone (RIVA [2]; 100 nM, time (day): 4)	growth inhibition by drug alone (RIVA [2]; 100 nM, time (day): 5)	growth inhibition by drug alone (RIVA [2]; 100 nM, time (day): 6)	growth inhibition by drug plus 177Lu-lilotomab satetraxetan (U-2932 [3]; 10 nM, time (day): 3)	growth inhibition by drug plus 177Lu-lilotomab satetraxetan (U-2932 [3]; 10 nM, time (day): 4)	growth inhibition by drug plus 177Lu-lilotomab satetraxetan (U-2932 [3]; 10 nM, time (day): 5)	growth inhibition by drug plus 177Lu-lilotomab satetraxetan (U-2932 [3]; 10 nM, time (day): 6)	growth inhibition by drug plus 177Lu-lilotomab satetraxetan (U-2932 [3]; 1000 nM, time (day): 3)	growth inhibition by drug plus 177Lu-lilotomab satetraxetan (U-2932 [3]; 1000 nM, time (day): 4)	growth inhibition by drug plus 177Lu-lilotomab satetraxetan (U-2932 [3]; 1000 nM, time (day): 5)	growth inhibition by drug plus 177Lu-lilotomab satetraxetan (U-2932 [3]; 1000 nM, time (day): 6)	growth inhibition by drug plus 177Lu-lilotomab satetraxetan (RIVA [4]; 10 nM, time (day): 3)	growth inhibition by drug plus 177Lu-lilotomab satetraxetan (RIVA [4]; 10 nM, time (day): 4)	growth inhibition by drug plus 177Lu-lilotomab satetraxetan (RIVA [4]; 10 nM, time (day): 5)	growth inhibition by drug plus 177Lu-lilotomab satetraxetan (RIVA [4]; 10 nM, time (day): 6)	growth inhibition by drug plus 177Lu-lilotomab satetraxetan (RIVA [4]; 100 nM, time (day): 3)	growth inhibition by drug plus 177Lu-lilotomab satetraxetan (RIVA [4]; 100 nM, time (day): 4)	growth inhibition by drug plus 177Lu-lilotomab satetraxetan (RIVA [4]; 100 nM, time (day): 5)	growth inhibition by drug plus 177Lu-lilotomab satetraxetan (RIVA [4]; 100 nM, time (day): 6)
O=c1[nH]cc(F)c(=O)[nH]1 [Adrucil (Fluorouracil)]	0.0617	0.0194	0.0184	-0.211	0.0564	0.0179	0.00587	-0.153	-0.0691	-0.144	-0.384	-0.72	-0.6	-0.481	-0.493	-0.619	-0.0549	0.00352	0.0517	0.0335	0.0514	0.0854	0.184	0.275	0.421	0.521	0.54	0.555	0.398	0.483	0.493	0.512
COc1ccc(CCN2CCN(CCCc3ccccc3)CC2)cc1OC	0.0269	-0.00972	-0.0184	-0.287	-0.032	-0.091	-0.153	-0.298	-0.0905	-0.186	-0.542	-0.55	-0.612	-0.501	-0.797	-0.809	-0.0743	-0.0209	0.0479	0.0237	0.0208	0.0062	0.0376	0.127	0.23	0.322	0.343	0.385	0.0167	0.137	0.119	0.162
O=C(Nc1cccnc1)N1CCC(Cc2cccc(Oc3ccc(C(F)(F)F)cn3)c2)CC1	0.144	0.101	-0.0107	-0.0195	0.779	0.796	0.833	0.872	0.473	0.369	0.37	0.34	-0.00381	0.0224	0.0325	-0.0255	0.152	0.18	0.262	0.319	0.299	0.291	0.395	0.544	0.71	0.692	0.714	0.718	0.554	0.566	0.583	0.595
O=C(CCCCCCC(=O)Nc1cccnc1)NO [Pyroxamide]	-0.0932	-0.0929	-0.129	-0.234	0.82	0.79	0.759	0.717	-0.263	-0.352	-0.468	-0.514	-0.333	-0.305	-0.265	-0.306	-0.106	-0.0647	-0.00568	0.0937	0.6	0.542	0.472	0.474	0.358	0.433	0.464	0.49	0.454	0.507	0.511	0.509
COc1cc(Nc2ncc3c(n2)-c2ccc(Cl)cc2C(c2c(F)cccc2OC)=NC3)ccc1C(=O)O [MLN8237 (Alisertib)]	0.00882	-0.00518	-0.0513	-0.269	0.101	0.128	0.153	0.291	-0.00668	-0.0776	-0.136	-0.266	0.624	0.553	0.569	0.599	0.0071	0.0562	0.0508	0.126	0.21	0.278	0.316	0.459	0.398	0.551	0.559	0.572	0.754	0.81	0.845	0.873
CC[C@]1(O)C[C@@H]2CN(CCc3c([nH]c4ccccc34)[C@@](C(=O)OC)(c3cc4c(cc3OC)N(C)[C@H]3[C@@](O)(C(=O)OC)[C@H](OC(C)=O)[C@]5(CC)C=CCN6CC[C@]43[C@@H]65)C2)C1 [Vinblastine]	0.125	0.0844	0.0429	0.00677	0.942	0.96	0.971	0.978	0.0866	0.101	0.0372	-0.193	0.546	0.442	0.393	0.337	0.0509	0.085	0.136	0.198	0.96	0.973	0.981	0.984	0.383	0.503	0.523	0.53	0.574	0.643	0.659	0.668
Nc1nc(OCc2cc(Br)cs2)c2[nH]cnc2n1 [Lomeguatrib]	-0.115	-0.036	-0.163	-0.244	-0.0214	-0.011	-0.105	-0.195	-0.0122	-0.0435	-0.118	-0.367	-0.0285	-0.0397	-0.0789	-0.154	0.00798	0.0431	0.0314	0.114	-0.0706	0.00418	0.025	0.00957	0.437	0.531	0.544	0.548	0.404	0.479	0.488	0.463
